In the supplement of paper PMC8728848:
This excerpt belongs to a sample that is enriched for the strongest signals.

Key:
Experiment in all cases: glycan array binding signal (z-score within array); higher = stronger binding
Conditions in all cases: glycan notation: IUPAC condensed, linker removed
[1] = biological target: Fuc(a1-2)Gal(b1-3)GalNAc(b1-3)Gal
In short: (§1)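 Negative Z-scores can be read as non-binding. The Z-score is calculated within each array and then averaged across arrays of one protein sequence at different concentrations or buffers and across linkers. Arrays, 3228 in all, were curated from the Consortium for Functional Glycomics database and kept only where the protein sequence was available.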

Fuc(a1-2)Gal(b1-4)Glc = biological target: Fuc(a1-2)Gal(b1-4)Glc
In short: as §1

[2] = biological target: Fuc(a1-2)Gal(b1-4)GlcNAc(b1-2)Man(a1-3)[Fuc(a1-2)Gal(b1-4)GlcNAc(b1-2)Man(a1-6)]Man(b1-4)GlcNAc(b1-4)[Fuc(a1-6)]GlcNAc
In short: as §1

[3] = biological target: Fuc(a1-2)[Gal(a1-3)]Gal(b1-3)GalNAc(b1-3)Gal(a1-4)Gal(b1-4)Glc
In short: as §1

[4] = biological target: Fuc(a1-2)[Gal(a1-3)]Gal(b1-3)GlcNAc
In short: as §1

[5] = biological target: Fuc(a1-2)[Gal(a1-3)]Gal(b1-4)GlcNAc(b1-2)Man(a1-3)[Fuc(a1-2)[Gal(a1-3)]Gal(b1-4)GlcNAc(b1-2)Man(a1-6)]Man(b1-4)GlcNAc(b1-4)GlcNAc
In short: as §1

[6] = biological target: Fuc(a1-2)[Gal(a1-3)]Gal(b1-4)GlcNAc(b1-6)GalNAc
In short: as §1

Gal(a1-3)Gal(b1-3)GlcNAc = biological target: Gal(a1-3)Gal(b1-3)GlcNAc
In short: as §1

[7] = biological target: Gal(a1-3)Gal(b1-3)GlcNAc(b1-6)GalNAc
In short: as §1

[8] = biological target: Gal(a1-3)Gal(b1-4)GlcNAc(b1-3)GalNAc
In short: as §1

Gal(a1-4)GlcNAc = biological target: Gal(a1-4)GlcNAc
In short: as §1

Gal(b1-3)Gal = biological target: Gal(b1-3)Gal
In short: as §1

Gal(b1-3)Gal(b1-4)GlcNAc = biological target: Gal(b1-3)Gal(b1-4)GlcNAc
In short: as §1

[9] = biological target: Gal(b1-3)GlcNAc(a1-6)Gal(b1-4)GlcNAc
In short: as §1

Gal(b1-3)GlcNAc(b1-2)Man = biological target: Gal(b1-3)GlcNAc(b1-2)Man
In short: as §1

[10] = biological target: Gal(b1-3)GlcNAc(b1-3)Gal(b1-3)GlcNAc
In short: as §1

[11] = biological target: Gal(b1-3)GlcNAc(b1-6)GalNAc
In short: as §1

[12] = biological target: Gal(b1-3)[Fuc(a1-4)]GlcNAc(b1-3)Gal(b1-3)[Fuc(a1-4)]GlcNAc
In short: as §1

Gal(b1-4)Glc6S = biological target: Gal(b1-4)Glc6S
In short: as §1

[13] = biological target: Gal(b1-4)GlcNAc(a1-6)Gal(b1-4)GlcNAc
In short: as §1

Gal(b1-4)GlcNAc(b1-2)Man = biological target: Gal(b1-4)GlcNAc(b1-2)Man
In short: as §1

[14] = biological target: Gal(b1-4)GlcNAc(b1-3)Gal(b1-3)GlcNAc
In short: as §1

[15] = biological target: Gal(b1-4)GlcNAc(b1-3)Gal(b1-4)GlcNAc(b1-3)Gal(b1-4)GlcNAc(b1-2)Man(a1-3)[Gal(b1-4)GlcNAc(b1-3)Gal(b1-4)GlcNAc(b1-3)Gal(b1-4)GlcNAc(b1-2)Man(a1-6)]Man(b1-4)GlcNAc(b1-4)GlcNAc
In short: as §1

[16] = biological target: Gal(b1-4)GlcNAc(b1-6)GalNAc
In short: as §1

Gal3S(b1-3)GalNAc = biological target: Gal3S(b1-3)GalNAc
In short: as §1

Gal3S(b1-4)Glc = biological target: Gal3S(b1-4)Glc
In short: as §1

[17] = biological target: Gal3S(b1-4)[Fuc(a1-3)]GlcNAc
In short: as §1

[18] = biological target: Gal3S(b1-4)[Fuc(a1-3)]GlcNAc6S
In short: as §1

Gal4S(b1-4)GlcNAc = biological target: Gal4S(b1-4)GlcNAc
In short: as §1

Gal6S(b1-4)GlcNAc = biological target: Gal6S(b1-4)GlcNAc
In short: as §1

B1: Cohesin-hMARCO (Homo sapiens) (protein)
chain: LDDLDAVRIKVDTVNAKPGDTVRIPVRFSGIPSKGIANCDFVYSYDPNVLEIIEIEPGDIIVDPNPDKSFDTAVYPDRKIIVFLFAEDSGTGAYAITKDGVFATIVAKVKEGAPNGLSVIKFVEVGGFANNDLVEQKTQFFDGGANVGDTTEPATPTTPVTTPTTTDDLDAASVRIVGSSNRGRAEVYYSGTWGTICDDEWQNSDAIVFCRMLGYSKGRALYKVGAGTGQIWLDNVQCRGTESTLWSCTKNSWGHHDCSHEEDAGVECSVHHHHHH
- glycan array binding signal (z-score) [1]: 3.9
- glycan array binding signal (z-score) (Fuc(a1-2)Gal(b1-4)Glc): 0.78
- glycan array binding signal (z-score) [2]: -0.156
- glycan array binding signal (z-score) [3]: -0.528
- glycan array binding signal (z-score) [4]: 2.72
- glycan array binding signal (z-score) [5]: -0.358
- glycan array binding signal (z-score) [6]: -0.528
- glycan array binding signal (z-score) (Gal(a1-3)Gal(b1-3)GlcNAc): 11.2
- glycan array binding signal (z-score) [7]: 2.88
- glycan array binding signal (z-score) [8]: -0.296
- glycan array binding signal (z-score) (Gal(a1-4)GlcNAc): -0.083
- glycan array binding signal (z-score) (Gal(b1-3)Gal): -0.397
- glycan array binding signal (z-score) (Gal(b1-3)Gal(b1-4)GlcNAc): -0.262
- glycan array binding signal (z-score) [9]: -0.309
- glycan array binding signal (z-score) (Gal(b1-3)GlcNAc(b1-2)Man): -0.288
- glycan array binding signal (z-score) [10]: -0.434
- glycan array binding signal (z-score) [11]: 1.7
- glycan array binding signal (z-score) [12]: 5.33
- glycan array binding signal (z-score) (Gal(b1-4)Glc6S): -0.057
- glycan array binding signal (z-score) [13]: 0.044
- glycan array binding signal (z-score) (Gal(b1-4)GlcNAc(b1-2)Man): -0.48
- glycan array binding signal (z-score) [14]: -0.462
- glycan array binding signal (z-score) [15]: 0.365
- glycan array binding signal (z-score) [16]: 1.21
- glycan array binding signal (z-score) (Gal3S(b1-3)GalNAc): 0.13
- glycan array binding signal (z-score) (Gal3S(b1-4)Glc): 3.03
- glycan array binding signal (z-score) [17]: -0.386
- glycan array binding signal (z-score) [18]: 3.73
- glycan array binding signal (z-score) (Gal4S(b1-4)GlcNAc): -0.154
- glycan array binding signal (z-score) (Gal6S(b1-4)GlcNAc): -0.215
